Screening results deposited in PubChem by several laboratories.
The list is not random: actives were taken first. Their share in the collection is about 2%.
Fh CTSL1 inh – cathepsin L1 inhibition, PFM18AAP counter-screen. recombinant F. hepatica cathepsin L1, Z-Leu-Arg-MCA fluorescence. inhibition, % at 5.96 µM. 0.49% of 300,000 active. AID 1906;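 active = inhibition above the mean of all tested compounds plus 3 SD, set per screening campaign, cut at about 17% in these data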
A3G deaminase – blocks human APOBEC3G single-stranded DNA deamination | inhibition, % at 20 µM | AID 493012 | recombinant A3G, ssDNA deamination FAM/TAMRA fluorescence | Q9HC16 | 0.28% of 330,000 active;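 active = inhibition of at least 40% at 20 µM, with no more than 30% in the related APOBEC3A deaminase screen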
APOBEC3A inh – human APOBEC3A DNA deaminase inhibition; recombinant A3A, FAM/TAMRA ssDNA deamination fluorescence; P31941; AID 493011; 0.41% of 330,000 active; inhibition, % at 20 µM;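 active = at least 40% inhibition at 20 µM here, with at most 30% in a related deaminase screen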
NALP1 yeast inh – NALP1 inhibition; S. cerevisiae NALP1/ASC/caspase-1 growth, X-gal OD620, 72 h; inhibition, % at 10 µM; 0.61% of 280,000 active; AID 2071; in the data active = inhibition mostly above about 24%, no sharp cut-off; inactive = mostly below about 32%
sPLA2-III inh – Blocks human group III sPLA2 activity; AID 743126; inhibition, % at 12.2 µM; QFRET BODIPY PC-A2 liposome hydrolysis, fluorescence; 0.56% of 370,000 active; Q9NZ20;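 active = inhibition above mean plus 3 SD of compounds lying within the high and low control bounds, cut at about 19% in these data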
Target sequence (Q9NZ20 whole entry, looked up): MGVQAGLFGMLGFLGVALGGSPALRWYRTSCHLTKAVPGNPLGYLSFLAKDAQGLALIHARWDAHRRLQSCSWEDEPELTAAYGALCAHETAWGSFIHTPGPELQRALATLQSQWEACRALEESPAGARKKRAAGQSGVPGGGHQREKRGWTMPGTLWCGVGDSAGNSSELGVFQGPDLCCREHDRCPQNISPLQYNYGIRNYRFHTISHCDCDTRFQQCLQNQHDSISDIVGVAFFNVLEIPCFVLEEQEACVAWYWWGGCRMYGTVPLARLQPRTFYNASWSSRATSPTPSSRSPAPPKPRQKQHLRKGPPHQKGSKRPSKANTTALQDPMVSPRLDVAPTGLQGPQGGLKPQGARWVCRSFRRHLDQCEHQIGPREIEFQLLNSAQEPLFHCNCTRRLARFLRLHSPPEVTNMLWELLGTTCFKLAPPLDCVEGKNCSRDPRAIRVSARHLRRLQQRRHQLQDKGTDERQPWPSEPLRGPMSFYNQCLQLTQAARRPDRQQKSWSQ
sPLA2 confirm – human GIII-sPLA2 inhibition, confirmation | recombinant hGIII-sPLA2, BODIPY PC-A2 QFRET fluorescence | inhibition, % at 12.2 µM | shares compounds with sPLA2-III inh | 34% of 2,000 active;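 active = mean inhibition across triplicates above the hit cutoff set in the earlier primary screen, cut at about 19% in these data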
BODIPY interf – optically interferes with 535nm fluorescence in sPLA2 counter-screen | 8.5% of 2,000 active | shares compounds with sPLA2-III inh | inhibition, % at 12.2 µM | AID 743282 | BODIPY FL product fluorescence interference, QFRET;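 active = average inhibition above the solvent-only control mean plus 3 SD, cut at about 6% in these data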
BODIPY interf DR – counter-screen for HGIII-sPLA2 inhibitors: 535nm fluorescence interference, dose response | shares compounds with sPLA2-III inh | BODIPY FL product fluorescence interference, cell-free | IC50, µM | 240 tested, under 10 active;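 active = IC50 at or below 10 µM; inactive = IC50 above 10 µM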
A number is an active result; - = inactive; . = no result given; ! = not confirmed by another sample.

SMILES	Fh CTSL1 inh	A3G deaminase	APOBEC3A inh	NALP1 yeast inh	sPLA2-III inh	sPLA2 confirm	BODIPY interf	others
Cc1cc(Cl)n2nc(C)c(-c3ccc(Cl)cc3)c2n1	-	-	-	-	-	.	.
Oc1ccccc1C=NNC(=S)NC1CC2C=CC1C2 (centres undefined)	.	.	.	.	21	24	-
Cc1cc(C(=O)OCCCN(C)C2CN(Cc3cn(Cc4ccccc4C(F)(F)F)nn3)S(=O)(=O)C2)no1 (centres undefined)	.	.	.	.	-	.	.
CCCCc1n[nH]c(=S)n1Cc1ccc(Cl)cc1	-	-	-	-	20	26	-
CCC(C)C(NC(=O)OC(C)(C)C)C(=O)NC(Cc1ccccc1)C(=O)OC (centres undefined)	-	-	-	-	-	.	.
CCSC1=NCCN1S(=O)(=O)c1ccc(Cl)cc1	-	-	-	-	22	-	-
CC(=O)c1cccc(NC(=O)C2=CN3CCS(=O)(=O)N=C3C=C2)c1	.	-	-	.	20.4	-	-
FC(F)(F)c1cnc(NNC(=S)Nc2cccnc2)c(Cl)c1	-	-	-	-	20.0	33.1	-	BODIPY interf DR=-
Cc1cc(=O)oc(C)c1C(=O)Nc1ccccc1F	-	-	-	-	26	-	-
NC(=Nc1nc(-c2ccccn2)cc2ccccc12)c1ccccn1	.	.	.	.	21	-	-
Nc1ccc(S(=O)(=O)Nc2ccc(Cl)nn2)cc1	-	-	-	-	22	-	-
COc1ccc(C(=O)Nc2cccc(N(C)S(C)(=O)=O)c2)cc1OC	-	-	-	-	-	.	.
COc1cc(O)c2c(=O)c3c(O[C@H]4O[C@@H](CO)[C@H](O)[C@@H](O)[C@@H]4O)ccc(O)c3oc2c1	.	-	-	.	-	.	.
COC(=O)[C@]12CCCCC=C1N(Cc1ccc(OC)cc1)C(=O)[C@@H]2CC(=O)N1CCCCC1	.	.	.	.	-	.	.
CCn1c(SCC(=O)NNC(=S)Nc2ccc(C)cc2)nnc1-c1ccc(Cl)cc1	-	-	-	-	-	.	.
COc1cccc(CNC(=O)[C@H]2CCCN2C(=O)[C@H]2CCCN2C(=O)c2ccc(C)cc2)c1	.	.	.	.	22.1	-	-
O=C(CSc1nc2sc3c(c2c(=O)n1-c1ccc(Cl)cc1)CCC3)Nc1ccc(C(=O)O)cc1	.	.	.	.	-	.	.
O=C(NCCN1CCOCC1)c1cc(Sc2ccccc2Cl)nc2ccccc12	-	-	-	-	19	-	-
Cc1cc(=O)[nH]c(SCC(=O)N2CCCC2)n1	.	-	-	.	20	-	-
COc1ccc2nc(NNC(=O)C3COc4ccccc4O3)sc2c1 (centres undefined)	-	-	-	-	22	-	-
CNC[C@@H]1OCc2cnnn2CCCC(=O)N([C@@H](C)CO)C[C@H]1C	.	.	.	.	-	.	.
CCOC(=O)CC[C@H]1CC[C@]2(CCCN(Cc3ccccc3)C2)O1	.	.	.	.	-	.	.
COC(=O)CNC(=O)[C@H](Cc1ccccc1)NC1(C(=O)NCCc2c[nH]c3ccccc23)CCCCC1	.	.	.	.	-	.	.
O=C(Nc1cccc(Cl)c1)O[C@@H]1CC[C@@]23CCCN2C(=O)CCC[C@H]3C1	.	.	.	.	-	.	.
CCOc1ccc2c(c1)-c1c(ssc1=S)C(C)(C)N2C(=O)c1ccco1	-	-	-	-	21	36	-	BODIPY interf DR=-
SMILES	Fh CTSL1 inh	A3G deaminase	APOBEC3A inh	NALP1 yeast inh	sPLA2-III inh	sPLA2 confirm	BODIPY interf	others
O=C(c1ccncc1F)N1CCC(n2nnc3ncccc32)CC1	.	.	.	.	-	.	.
COc1cccc(OCC(=O)NNC(=O)c2ccc3ccccc3c2O)c1	.	-	-	-	36.3	33.4	-	BODIPY interf DR=-
O=C(N/N=C/c1cccnc1)c1ccccc1[N+](=O)[O-]	-	-	-	-	19	-	-
COc1ccc(Cl)cc1-c1n[nH]c(=S)n1C	-	-	-	-	24.0	-	-
COc1ccc(C(=O)OCCCOC(=O)c2ccc(OC)cc2OC)c(OC)c1	-	-	-	-	-	.	.
COc1ccc(C(=O)NNC(=O)COc2ccc(Cl)cc2)c(OC)c1	-	-	-	-	25.4	-	-
CCn1cc(C(=O)Nc2sc(C)c(C)c2C(=O)OC)cn1	-	-	-	-	20	-	-
COc1ncnc2c1sc1nc(-c3ccccc3)c3c(c12)CCCC3	-	-	-	-	-	.	.
Cc1cc(C)nc(N(C#N)CC(=O)N(c2ccccc2)C(C)C)n1	-	-	-	-	-	.	.
O=c1[nH]c(NNC(=S)NCc2ccccc2)nc2c1C1(CCCCC1)Cc1ccccc1-2	-	-	-	-	22.9	31.7	9.4
COc1ccc(NC2CS(=O)(=O)CC2NCc2ccccc2)cc1 (centres undefined)	-	-	-	-	21.1	-	-
CCCc1n[nH]c(=S)n1Cc1ccco1	-	-	-	.	22	-	-
O=C(NC(=S)N(Cc1ccccc1)c1ccccn1)C1CCCCC1	-	-	-	-	23.7	-	-
CCCCS(=O)(=O)/C=C\C1C2C=CC(C2)C1S(=O)(=O)CCCC (centres undefined)	-	-	-	-	-	.	.
CCOc1ccccc1NC(=S)Nc1ncccc1C	-	-	-	-	23	-	-
Nc1cccc2nsnc12	-	-	-	.	-	.	.
CCCC(=O)NC(c1ccccc1)c1ccc2cccnc2c1O (centres undefined)	-	-	-	-	29	-	-
COC(=O)C1=C(C)NC2=C(C(=O)CC(C)(C)C2)C1c1cnn(C)c1C (centres undefined)	-	-	-	-	21	-	-
COC(=O)C[C@H]1CC[C@H]2[C@H](COc3ccc(NC(=O)C4CCOCC4)cc3C(=O)N2C)O1	.	.	.	.	-	.	.
CC1(C)CC(=O)N(CC(=O)N2CCN(Cc3ccccc3)CC2)c2ccccc2S1(=O)=O	.	.	.	.	-	.	.
CC(C)CN(CCCNC(=O)CN1N=C(c2ccc(Cl)cc2)CCC1=O)CC(C)C	-	-	-	-	25	32	-
CC(Sc1nnc(-c2ccco2)n1C)C(=O)NC1CCCC1 (centres undefined)	.	-	-	.	-	.	.
O=C(Nc1ccc(Cl)cc1Cl)O[C@@H]1CC[C@@]23CCCN2C(=O)CCC[C@H]3C1	.	.	.	.	-	.	.
CCC(Sc1nc2ccccc2s1)C(=O)Nc1nnc(C)s1 (centres undefined)	-	-	-	-	19	-	-
CN1[C@@H](Cc2ccccc2)COc2cccc(F)c2S1(=O)=O	.	.	.	.	-	.	.
Nc1ccc(Nc2ccc([N+](=O)[O-])cc2[N+](=O)[O-])cc1	-	-	-	-	-	.	.
COCCCNC(=O)C[C@H]1C[C@@]2(C(=O)OC)C(=C[C@H](C(C)C)O[C@@H]2C2CC2)N(CCC2=CCCCC2)C1=O	.	.	.	.	-	.	.
O=C1N/C(=N\N=C\c2cccs2)SC1Cc1cccc(Cl)c1Cl (centres undefined)	-	-	-	-	19.6	-	-
OCCNC(=S)NCCc1ccccc1	-	-	-	-	20	-	-
O=[N+]([O-])c1ccc(NCCCN2CCC(C(O)(c3ccccc3)c3ccccc3)CC2)cc1	.	.	.	.	-	.	.
